CtBP-E1A inh = CtBP/E1A binding inhibition; 0.49% of 340,000 active; AlphaScreen GST-E1A/His-CtBP binding, 1536-well; active compounds read low; AID 651724; activity change, % (no concentration beside the values); in the data active means activity change below about -65%; inconclusive means mostly about -30% to -63%
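Homogeneous bead-based format: GST-tagged E1A captured on glutathione donor beads, His-tagged CtBP on nickel acceptor beads; compounds precede bead addition by 2 h at 37 °C.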
Six1-Eya2 inh = Six1/Eya2 interaction inhibition | activity change, % (test concentration not listed) | 0.56% of 360,000 active | Q15475+O00167 | AlphaScreen GST-Six1/His-Eya2 binding, biochemical; active compounds read low | AID 651725; in the data active means activity change below about -65%; inconclusive means mostly about -30% to -63%
Target sequence (O00167 whole entry, looked up): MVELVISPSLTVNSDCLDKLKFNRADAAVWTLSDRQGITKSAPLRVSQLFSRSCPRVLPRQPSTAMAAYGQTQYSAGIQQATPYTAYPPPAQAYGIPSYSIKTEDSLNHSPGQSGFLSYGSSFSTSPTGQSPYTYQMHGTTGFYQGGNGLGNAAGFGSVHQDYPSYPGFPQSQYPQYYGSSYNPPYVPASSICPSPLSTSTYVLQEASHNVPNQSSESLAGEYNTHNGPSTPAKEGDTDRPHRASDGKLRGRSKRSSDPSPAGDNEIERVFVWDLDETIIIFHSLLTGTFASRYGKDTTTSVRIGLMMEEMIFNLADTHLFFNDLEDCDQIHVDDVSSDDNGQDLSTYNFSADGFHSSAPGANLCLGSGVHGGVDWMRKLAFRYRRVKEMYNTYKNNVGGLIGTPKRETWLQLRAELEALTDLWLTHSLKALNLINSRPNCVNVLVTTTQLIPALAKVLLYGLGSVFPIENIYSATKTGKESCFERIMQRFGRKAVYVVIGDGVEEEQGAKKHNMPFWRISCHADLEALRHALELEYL
Target sequence (Q15475 whole entry, looked up): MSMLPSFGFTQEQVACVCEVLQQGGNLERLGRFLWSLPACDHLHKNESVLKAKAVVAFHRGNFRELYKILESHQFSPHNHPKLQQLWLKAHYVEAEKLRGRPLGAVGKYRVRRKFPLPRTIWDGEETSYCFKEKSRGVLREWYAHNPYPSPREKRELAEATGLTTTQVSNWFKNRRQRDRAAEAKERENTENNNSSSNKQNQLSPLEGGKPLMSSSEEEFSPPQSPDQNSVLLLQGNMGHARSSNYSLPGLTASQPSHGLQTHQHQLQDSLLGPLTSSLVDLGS
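AlphaScreen luminescence read after one hour at 37 °C in darkness. Pin-transferred compounds met GST-Six1 and His-Eya2 protein (5X stock 250 nM/500 nM) plus glutathione donor and Ni-chelate acceptor beads (5X, 50 ug/mL).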
DT40 TDP1 CPT = growth inhibition of DT40 Tdp1-/-;hTDP1 cells with camptothecin (screen for TDP1 inhibitors); chicken DT40 Tdp1-/-;hTDP1 cells + 20 nM CPT, ATP luminescence, 48 h; Potency, µM (series often up to 46.2 µM), for inactives: at the top dose activity change, negative = growth inhibition, most hits filed as inhibitors; 12% of 420,000 active; further: potency means the concentration at half of the fitted maximal effect; nearly all actives have a fitted effect of over 55% in size
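Cell growth measured by CellTiter-Glo luminescence after a minimum 48 h, 37 C compound exposure with 20 nM CPT in Tdp1-knockout DT40 cells stably expressing hTDP1, seeded 400/well; qHTS titration format.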
TDP1 block = inhibitors of human tyrosyl-DNA phosphodiesterase TDP1 | Q9NUW8 | recombinant TDP1, AlphaScreen DNA substrate cleavage | Potency, µM (top dose mostly 130 µM), for inactives: at the highest dose activity change, negative = inhibition, actives largely listed as inhibitors | 0.28% of 350,000 active; further: potency means the concentration at half of the fitted maximal effect; nearly all actives have a fitted effect of over 40% in size
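AlphaScreen read-out: signal falls as enzyme removes the 3' tyrosine-FITC from a 5'-biotinylated DNA oligo (15 nM, 5 min, RT). Enzyme was E. coli-made recombinant Tdp1 at 1 nM, exposed to compound for 15 min beforehand; beads 10 ug/ml, 10 min.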
IL-1B inflam inh = inflammasome signaling inhibition, IL-1 beta readout | THP-1 LPS/ATP IL-1B secretion, AlphaLISA, 16 h; active compounds read low | activity change, % at 57.5 µM | 4.7% of 360,000 active | AID 743279; in the data active means activity change below about -50%; inconclusive means mostly about -30% to -49%
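THP-1 cells pretreated 1 hr with compounds (up to 57.5 uM final), then stimulated with LPS (250 ng/mL final) plus ATP (1.25 mM final); secreted IL-1B measured by AlphaLISA after 16 hr, decreased signal indicating inhibition.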
TDP1 cell noCPT = qHTS for Inhibitors of human tyrosyl-DNA phosphodiesterase 1 (TDP1): qHTS in cells in absence of CPT. AID 686978, 2013. 15% of 420,000 active. DT40 Tdp1-/- hTDP1 cells, no CPT, ATP luminescence, 48 h. Potency, µM (series often up to 46.2 µM), without a hit: at the highest dose activity change, negative = growth inhibition, usual class: inhibitors; further: potency means the concentration at half of the fitted maximal effect; nearly all actives have a fitted effect of over 55% in size
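Seeded 400 DT40-hTDP1 cells/well (vehicle DMSO, no 20 nM CPT); pinned compounds; ≥48 hr at 37 °C; CellTiter-Glo luminescence as viability measure.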
Numbers without * were called inactive; [ ] = remark or other dose. Rows were chosen to be rich in hits. Some 18% of all compounds tested hit in one or more screens of this group. Unless noted, the call rests on the fitted dose curve; in most records, active means well fitted curve in the direction sought with a large enough effect; inconclusive means small, poorly fitted or top-dose-only effect, or another doubt; inactive means no such curve, though single readings can be large; an effect the other way counts as inactive or inconclusive. On the % scale 0 is the no-effect control and ±100 the full control effect.

COc1cccc2c1C(=O)c1c(O)c3c(c(O)c1C2=O)C[C@@](O)(C(=O)CO)C[C@@H]3O[C@H]1C[C@H](N)[C@H](OC2CCCCO2)[C@H](C)O1 (some centres undefined) was read as DT40 TDP1 CPT 0.282µM* and TDP1 cell noCPT inconclusive.
Screening COc1ccc(N2C(=O)NC(=O)/C(=C/c3ccc([N+](=O)[O-])s3)C2=O)cc1 returned Six1-Eya2 inh -72.7*, DT40 TDP1 CPT 14.6µM*, TDP1 block -1.9%, IL-1B inflam inh 0.0 and TDP1 cell noCPT 6.51µM*.
`CCOC(=O)c1ccc(COC(=O)c2ccc(-c3nnc(-c4ccccc4)o3)cc2)o1` gave CtBP-E1A inh -0.7, Six1-Eya2 inh -2.2, DT40 TDP1 CPT inconclusive, IL-1B inflam inh 0.0 and TDP1 cell noCPT inconclusive.
`COc1ccc(-c2nc(CN3C(=O)CN=C(c4ccccc4Cl)c4cc(Cl)ccc43)c(C)o2)cc1OC` gave DT40 TDP1 CPT inconclusive, TDP1 block 11.4% and TDP1 cell noCPT inconclusive.
O=C(CN1CC=C(c2ccccc2)CC1)Nc1cc(Cl)ccc1Cl was read as CtBP-E1A inh -12.2, Six1-Eya2 inh -0.3, DT40 TDP1 CPT inconclusive, TDP1 block 1.2%, IL-1B inflam inh inactive and TDP1 cell noCPT 16.4µM*.
`COc1ccc(C(=O)NC(=S)NNC(=O)c2cccnc2)cc1` gave CtBP-E1A inh -14.0, Six1-Eya2 inh -8.7, DT40 TDP1 CPT inconclusive, TDP1 block 14.6%, IL-1B inflam inh 31.5 and TDP1 cell noCPT inconclusive.
`CC12CCC3C(CCC4=C(O)C(=O)CCC43C)C1CCC2=O` (centres undefined) gave TDP1 block 15.6%[56.1 µM].
Screening Cn1cccc1CNCCc1ccccc1F returned CtBP-E1A inh 0.0, Six1-Eya2 inh -27.4, DT40 TDP1 CPT inconclusive, TDP1 block 2.1%, IL-1B inflam inh -1.3 and TDP1 cell noCPT -21.3%.
CC(C)C12CN3CCN(CC(C3)C1O)C2 (centres undefined) was read as CtBP-E1A inh 1.4, Six1-Eya2 inh 2.3, DT40 TDP1 CPT -10.3%, TDP1 block 4.1%, IL-1B inflam inh 0.5 and TDP1 cell noCPT -6.9%.
For Cc1cc(C)c(C)c(C(O)(C(=O)O)c2ccccc2)c1C (centres undefined) the results were CtBP-E1A inh -21.0, Six1-Eya2 inh 9.5, DT40 TDP1 CPT -2.2%, IL-1B inflam inh 16.7 and TDP1 cell noCPT 1.7%.
For Nc1c(C(=O)NCc2ccco2)c2nc3ccccc3nc2n1Cc1ccc(F)cc1 the results were CtBP-E1A inh -6.6, Six1-Eya2 inh 2.0, DT40 TDP1 CPT 14.6µM*, TDP1 block 5.7%, IL-1B inflam inh inconclusive and TDP1 cell noCPT inconclusive.
C/C=C(/C)C(=O)O[C@H]1C(C)=C2C([C@@H]1OC(=O)CCCCCCC)[C@@](C)(OC(C)=O)C[C@@H](OC(=O)CCC)[C@@]1(O)[C@H]2OC(=O)[C@@]1(C)O (some centres undefined) was read as TDP1 block 12.9%[56.1 µM].
Cc1oc(-c2ccc(Cl)cc2)nc1CN1C(=O)CN=C(c2ccccc2)c2ccccc21 was read as DT40 TDP1 CPT inconclusive, TDP1 block 2.9% and TDP1 cell noCPT 14.6µM*.
Screening Fc1ccc2c(c1)nnn2C1CCN(Cc2c(Cl)cccc2Cl)CC1 returned CtBP-E1A inh -0.3, Six1-Eya2 inh -9.6, DT40 TDP1 CPT 18.4µM*, TDP1 block 3.6%[56.1 µM], IL-1B inflam inh -2.6 and TDP1 cell noCPT 18.4µM*.

Screens (PubChem)
